PP5 inh – PP5 phosphatase inhibitors, primary screen, biochemical, fluorescence; actives 0.18% (n = 320,000); Serine/threonine-protein phosphatase 5 (Homo sapiens), P53041; purified PP5c, OMFP substrate fluorescence; inhibition, % at 6.7 µM;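 active = inhibition above the campaign's mean inhibition across all tested compounds plus 3 SD, cut at about 9.5% in these data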
PP1 counter – PP1-alpha phosphatase inhibitors, primary screen, counter-screen for PP5 inhibitor project, biochemical, fluorescence, OMFP substrate, single point; Serine/threonine-protein phosphatase PP1-alpha catalytic subunit (Homo sapiens), P62136; purified PP1alpha; inhibition, % at 6.7 µM; actives 0.9% (n = 320,000);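 active = inhibition above the mean inhibition of all tested compounds plus 3 SD, computed separately for each screening campaign, cut at about 15% in these data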
EBNA-1 inhibitor – EBNA-1 DNA-binding inhibitors, primary screen, biochemical, fluorescence polarization. inhibition, % at 14.8 µM. actives 0.34% (n = 300,000); in the data active = inhibition above about 28%
bovine MsrA act – bovine MsrA enzyme activators, primary screen, biochemical, absorbance, HTS; AID 602163, 2012; Methionine sulfoxide reductase A (Bos taurus); purified bovine MsrA, absorbance read-out; actives 0.3% (n = 360,000); activation, % at 10.6 µM; in the data active = activation above about 7.5%
ZTA counter – blocks Epstein-Barr virus ZTA, an EBNA-1 counter-screen | ZTA-DNA binding, fluorescence polarization | P03206 | actives 0.15% (n = 320,000) | AID 2234 | inhibition, % at 11 µM; in the data active = inhibition above about 33%
Target sequence (P03206 whole entry, looked up): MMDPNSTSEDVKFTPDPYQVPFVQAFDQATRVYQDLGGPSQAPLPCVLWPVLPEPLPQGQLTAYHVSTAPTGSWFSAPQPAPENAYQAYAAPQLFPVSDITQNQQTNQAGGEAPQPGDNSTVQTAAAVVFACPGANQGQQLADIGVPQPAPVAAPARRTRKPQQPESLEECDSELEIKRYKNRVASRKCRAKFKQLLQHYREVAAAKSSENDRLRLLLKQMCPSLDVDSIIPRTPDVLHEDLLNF
MsrA inhibitor – bovine MsrA enzyme inhibitors, primary screen, biochemical, absorbance, HTS; purified bovine MsrA, absorbance read-out; AID 651718, 2012; actives 0.75% (n = 360,000); inhibition, % at 15.5 µM; Methionine sulfoxide reductase A (Bos taurus)
MsrA inh confirm – bovine MsrA inhibitors, retest, confirmation, biochemical, absorbance, HTS | actives 41% (n = 2,300) | shares compounds with MsrA inhibitor | purified bovine MsrA, absorbance read-out | inhibition, % at 15.5 µM;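 also: coupled to thioredoxin reductase with NADPH and selenocystamine and DMSO as substrate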
Of the large screens only hits and unclear results are named; the others gave an inactive call (follow-up assays come after a bar, where shown). Compounds with a hit are over-represented: about 2.3% of the library has one in this group of screens. Rule as the data show it, unless noted: active = inhibition above about 4.5%; inactive = the rest.

Cc1ccc(S(=O)(=O)c2c(N)n(NC(=O)c3ccco3)c3nc4ccccc4nc23)cc1	MsrA inhibitor 4.8 | MsrA inh confirm inactive
O=C(c1ccccc1)N1CCC(c2nc3c(nnn3Cc3ccco3)c(=O)[nH]2)CC1	none
Cn1c(/C=N/Nc2nc3ccccc3[nH]2)nc2ccccc21	MsrA inhibitor 4.9 | MsrA inh confirm 5.0
CCC1CCCCN1CCCNC(=O)Cn1ncn2nc(-c3ccc(OC)cc3)cc2c1=O (configuration not stated)	none
N#CCSc1nc2ccccc2c(=O)n1CC1CCCC1	none
COc1cc(/C=N/NC(=O)c2ccc(NS(=O)(=O)c3cccs3)cc2)cc(OC)c1O	MsrA inhibitor 6.5 (no result: EBNA-1 inhibitor) | MsrA inh confirm 6.4
Cc1ccccc1C1C(C#N)=C2NC(=O)c3c(sc4c3CCCCC4)N2C2=C1C(=O)CC(C)(C)C2 (configuration not stated)	none (no result: bovine MsrA act, MsrA inhibitor)
Cc1cc(C(=O)N/N=C/c2sc(N3CCOCC3)nc2-c2ccccc2)c(C)o1	MsrA inhibitor 17 | MsrA inh confirm 6.7
CC(=O)NNC(=O)c1csc(-c2csc(C)n2)n1	none
CCOc1cc(/C=N/NC(=O)c2cccs2)ccc1OC(=O)N1CCOCC1	MsrA inhibitor 4.8 | MsrA inh confirm inactive
CN1/C(=C\C=O)C(C)(C)c2ccccc21	MsrA inhibitor 6.8 | MsrA inh confirm 6.0
Brc1ccc(-c2csc3ncnc(-n4nnc5ccccc54)c23)cc1	none
Cc1ccc2nc(NCC(N)=O)nc(-c3ccccc3)c2c1	none (no result: bovine MsrA act)
COc1ccc(OCc2cc(/C=N\NC(=O)c3ccccc3)ccc2OC)cc1	none
O=C(N/N=C\c1ccc[nH]1)c1cncc(Br)c1	MsrA inhibitor 5.1 | MsrA inh confirm 4.6
Cc1cc(C)c(S(=O)(=O)c2ccccc2)c(OC(=O)c2cc(F)c(F)cc2Cl)n1	none
O=C(N/N=C/c1ccc2c(c1)OCO2)c1ccc(NS(=O)(=O)c2cccs2)cc1	MsrA inhibitor 5.7 | MsrA inh confirm 7.5
CCC1=[N+](C)CCn2c(C)ccc21	MsrA inhibitor 6.5 | MsrA inh confirm inactive
COc1ccc(Nc2nc3ccc(C)cn3c(=O)c2/C=N/O)cc1	MsrA inhibitor 5.0 | MsrA inh confirm inactive
O=C(c1nn2c(C(F)(F)F)cc(-c3ccccc3)nc2c1Cl)N1CCN2CCCC2C1 (configuration not stated)	none (no result: PP5 inh, PP1 counter, EBNA-1 inhibitor, ZTA counter)
CCCn1cnc2scc(-c3ccc(C)c(C)c3)c2c1=O	MsrA inhibitor 8.6 | MsrA inh confirm 6.5
Cc1ccc(C2=N/C(=C/N3CCOCC3)C(=O)O2)cc1	MsrA inhibitor 6.5 | MsrA inh confirm 7.6
COC(=O)C(CCSC)NC(=O)c1cc2c(n(-c3ccc(C)cc3)c1=O)CCCC2=O (configuration not stated)	MsrA inhibitor 5.5 | MsrA inh confirm inactive
COc1ccc(C=NNC(=O)c2ccccc2NS(=O)(=O)c2cccs2)cc1O	MsrA inhibitor 5.1 (no result: PP5 inh, PP1 counter, EBNA-1 inhibitor, ZTA counter) | MsrA inh confirm inactive
COC(=O)C1(C)NC(c2cccc(C)c2)C2C(=O)N(c3ccccc3)C(=O)C21 (configuration not stated)	none (no result: PP5 inh, PP1 counter, EBNA-1 inhibitor, ZTA counter)
Cc1c(N=C/C=C2\N(C)c3ccccc3C2(C)C)c(=O)n(-c2ccccc2)n1C	MsrA inhibitor 6.1 | MsrA inh confirm 4.9
O=C(c1cc(N2C(=O)C3C4CCC(C4)C3C2=O)ccc1Cl)N1CCN(c2ccccc2F)CC1 (configuration not stated)	none
Fc1ccc(-n2cc(CNCCc3cccnc3)c(-c3ccccc3Cl)n2)cc1	none
COc1ccc(C2CC(c3ccccc3)=NN2C(=O)c2cccs2)cc1 (configuration not stated)	none
CC1(C)OC(=O)C(=NNc2ccc(C(=O)O)cc2)C(=O)O1	MsrA inhibitor 4.8 | MsrA inh confirm inactive
CC(=O)Nc1ccc(NC(=O)CCC(=O)OCC(=O)c2cccc([N+](=O)[O-])c2)cc1	none
COc1ccc(/C=N\NC(=O)/C(=C\Nc2nccc(C)n2)NC(=O)c2ccccc2)cc1	MsrA inhibitor 8.2 | MsrA inh confirm 7.7
Cn1c(CNC(=O)CCNC(=O)c2ccc(F)c(F)c2)cc(=O)n(C)c1=O	none
CCOC(=O)c1nn(-c2ccc(C)cc2)c(=O)cc1OCC(=O)N1CCN(c2ccccc2)CC1	none
O=C(N/N=C/C(Cl)=C/c1ccccc1)c1cnccn1	MsrA inhibitor 9.6 | MsrA inh confirm inactive

Source: PubChem BioAssay
